Laboratory results: PubChem BioAssay
Activity calls are given as the source filed them.

Tests used:
[1] = A549 cell viability effects, profiling panel, calcein-AM fluorescence, 48 h, basal (AID 1162); conditions: higher = more signal; note: test concentration not given here
[2] = adipocyte viability effects, profiling panel, cell-based, 3T3-L1 adipocytes, calcein-AM fluorescence, 48 h, basal (AID 1163); conditions: 3T3-L1 adipocytes viability, higher = more signal; note: test concentration not given here
[3] = HepG2 cell viability effects, profiling panel, calcein-AM fluorescence, 48 h, basal (AID 1164); conditions: higher = more signal; note: test concentration not given here
[4] = MM1S cell viability effects, profiling panel, calcein-AM fluorescence, 48 h, basal (AID 1165); conditions: higher = more signal;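 note: viability of MM1S multiple myeloma cells under basal unstimulated conditions; test concentration not given here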
[5] = basal RPMI8226 viability, no added stimulus, profiling panel, cell-based, calcein-AM fluorescence, 48 h, PK04 Diversity Set (AID 1166); conditions: RPMI8226 myeloma viability, higher = more signal;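 note: cells grown under basal conditions without added stimulus; test concentration not given here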
[6] = basal HepG2 mitochondrial membrane potential changes, profiling panel, cell-based, JC-1 fluorescence, 24 h, 100 nL compound (AID 1167); conditions: higher = more signal; note: test concentration not given here
[7] = basal 3T3-L1 adipocyte mitochondrial potential changes, profiling panel, cell-based, JC-1 fluorescence, 3T3-L1 adipocytes, 24 h, 100 nL compound (AID 1168); conditions: JC-1 mitochondrial fluorescence, higher = more signal, called active from +8 up or from −8 down; note: test concentration not given here
[8] = basal RPMI8226 mitochondrial membrane potential changes, profiling panel, cell-based, JC-1 fluorescence, 24 h, 100 nL compound (AID 1169); conditions: RPMI8226 myeloma, JC-1 mitochondrial potential fluorescence, higher = more signal; note: test concentration not given here
[9] = basal MM1S mitochondrial membrane potential changes, profiling panel, cell-based, JC-1 fluorescence, 24 h, 100 nL compound (AID 1170); conditions: higher = more signal; note: test concentration not given here
[10] = A549 lung cancer cell viability effects, profiling panel, resazurin fluorescence, 24 h, PK04 Diversity Set (AID 1171); conditions: higher = more signal, called active from +8 up or from −8 down; note: test concentration not given here
[11] = HepG2 liver cancer cell viability effects, profiling panel, resazurin fluorescence, 24 h, PK04 Diversity Set (AID 1172); conditions: higher = more signal; note: test concentration not given here
[12] = basal S. cerevisiae growth modulation, no modifier, primary screen, OD600, strain BY4716, 24 h, basal condition (AID 1173); conditions: OD600, 24 h, higher = more signal, called active from +8 up or from −8 down
[13] = MM1S myeloma cell viability, profiling panel, resazurin fluorescence, basal, 24 h, PK04 Diversity Set (AID 1174); conditions: higher = more signal, called active from +8 up or from −8 down;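 note: MM1S multiple myeloma cell line; test concentration not given here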
[14] = target: Dihydroorotate dehydrogenase (quinone), mitochondrial (Plasmodium falciparum (isolate 3D7)) (UniProt Q08210); assay: PfDHODH enzyme inhibitors, primary screen, biochemical, C-terminal His tag, absorbance 600 nm (AID 1175); conditions: DCIP absorbance 600 nm, higher = more signal, called active from +8 up or from −8 down;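 note: recombinant parasite enzyme with a five histidine tag at its C terminus; test concentration not given here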
Chain of Dihydroorotate dehydrogenase (quinone), mitochondrial (Plasmodium falciparum (isolate 3D7)) (Q08210 whole entry, looked up): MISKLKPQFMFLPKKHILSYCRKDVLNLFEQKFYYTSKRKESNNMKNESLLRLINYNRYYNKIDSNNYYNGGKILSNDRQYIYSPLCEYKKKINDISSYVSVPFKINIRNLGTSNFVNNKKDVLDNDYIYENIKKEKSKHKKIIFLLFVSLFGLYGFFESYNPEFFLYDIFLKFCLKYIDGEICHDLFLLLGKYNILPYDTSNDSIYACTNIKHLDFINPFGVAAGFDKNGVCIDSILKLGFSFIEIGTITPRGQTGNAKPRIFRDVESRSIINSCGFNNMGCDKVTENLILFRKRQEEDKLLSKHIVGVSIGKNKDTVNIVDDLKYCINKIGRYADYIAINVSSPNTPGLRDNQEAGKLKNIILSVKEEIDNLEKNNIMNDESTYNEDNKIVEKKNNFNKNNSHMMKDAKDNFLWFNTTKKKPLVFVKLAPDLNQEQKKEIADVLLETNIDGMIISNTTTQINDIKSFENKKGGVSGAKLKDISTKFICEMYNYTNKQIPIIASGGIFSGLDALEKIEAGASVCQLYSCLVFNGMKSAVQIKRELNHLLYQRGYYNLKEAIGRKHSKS

[15] = S. cerevisiae RM11-1a growth modifiers, primary screen, strain RM11-1a, OD600, basal, 24 h (AID 1177); conditions: OD600, 24 h, higher = more signal, called active from +8 up or from −8 down;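 note: cultures grown under basal conditions with no added stressor; test concentration not given here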
[16] = E. coli acrAB mutant growth effects, primary screen, E. coli filamentation inducers, strain DRC39, OD650, 24 h (AID 1178); conditions: higher = more signal, called active from +8 up or from −8 down;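 note: growth measured as culture turbidity by optical density at 650 nm; test concentration not given here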
[17] = E. coli acrAB mutant growth effects, primary screen, E. coli filamentation inducers, strain DRC39, OD650, 48 h (AID 1179);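 note: screen aims at cell division blockers that make cells filament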; conditions: E. coli DRC39 delta-acrAB growth, higher = more signal, called active from +8 up or from −8 down
[18] = RPMI8226 myeloma cell viability, profiling panel, resazurin fluorescence, basal, 24 h, PK04 Diversity Set (AID 1180); conditions: higher = more signal;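 note: RPMI8826 multiple myeloma cell line at 5000 cells per well; test concentration not given here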
[19] = target: E3 ubiquitin-protein ligase XIAP (Homo sapiens) (UniProt P98170); assay: XIAP binders, primary screen, biophysical, small-molecule microarray, fluorescence 635 nm (AID 1181); conditions: small-molecule microarray binding, higher = more signal;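 note: score merges 667 nm emission and signal to noise over triplicate slides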
Chain of E3 ubiquitin-protein ligase XIAP (Homo sapiens) (P98170 whole entry, looked up): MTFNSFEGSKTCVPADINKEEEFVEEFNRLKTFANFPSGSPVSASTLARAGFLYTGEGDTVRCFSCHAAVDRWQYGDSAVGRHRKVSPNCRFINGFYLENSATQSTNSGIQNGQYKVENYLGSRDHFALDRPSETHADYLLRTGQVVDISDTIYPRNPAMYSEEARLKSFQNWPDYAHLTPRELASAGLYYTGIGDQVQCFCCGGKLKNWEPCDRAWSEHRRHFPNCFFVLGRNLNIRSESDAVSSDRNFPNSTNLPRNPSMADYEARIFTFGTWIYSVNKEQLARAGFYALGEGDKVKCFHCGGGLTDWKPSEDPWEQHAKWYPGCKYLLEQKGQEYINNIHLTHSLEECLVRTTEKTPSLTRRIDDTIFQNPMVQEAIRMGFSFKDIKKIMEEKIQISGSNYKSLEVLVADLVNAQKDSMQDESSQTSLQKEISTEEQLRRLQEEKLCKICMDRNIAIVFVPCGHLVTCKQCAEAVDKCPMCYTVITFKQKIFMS

COc1ccc([Si](C)(C)[C@H]2[C@H](CC(=O)N3Cc4ccccc4C[C@H]3CO)O[C@@]3(C(=O)N(Cc4cccc(N5CCOC5=O)c4)c4ccccc43)[C@@H]2C)cc1
z-score [1]: 0.443
z-score [2]: 0.373
z-score [3]: -0.632
z-score [4]: -0.913
z-score [5]: -0.727
z-score [6]: 1.31
z-score [7]: 0.405 (inactive)
z-score [8]: -1.1
z-score [9]: -0.223
z-score [10]: -0.399 (inactive)
z-score [11]: -0.341
z-score [12]: -2.22 (inactive)
z-score [13]: -1.71 (inactive)
composite z-score [14]: -0.135 (inactive)
z-score [15]: 0.446 (inactive)
z-score [16]: 1.63 (inactive)
z-score [17]: 0.856 (inactive)
z-score [18]: -1.75
composite z-score [19]: 0.22

COCCOC(=O)N1C(=O)[C@@]2(c3cc(C#CCCO)ccc31)[C@H](C(=O)N1CCCCCCC1)[C@H]1C(=O)O[C@H](c3ccccc3)[C@H](c3ccccc3)N1[C@@H]2c1ccc(O)cc1
z-score [1]: 1.53
z-score [2]: 0.843
z-score [3]: 1.87
z-score [4]: 0.555
z-score [5]: -0.479
z-score [6]: 0.538
z-score [7]: 2.37 (inactive)
z-score [8]: -1.04
z-score [9]: 0.0272
z-score [10]: 0.641 (inactive)
z-score [11]: 0.801
z-score [12]: -1.74 (inactive)
z-score [13]: 1.14 (inactive)
composite z-score [14]: 0.138 (inactive)
z-score [15]: -2.75 (inactive)
z-score [16]: 0.561 (inactive)
z-score [17]: 1.43 (inactive)
z-score [18]: 0.613
composite z-score [19]: 0.144

CN(C)C(=O)[C@@]1(Cc2ccccc2N=[N+]=[N-])N=C(c2ccc(OCCCO)cc2)O[C@H]1c1ccccc1CN=[N+]=[N-]
z-score [1]: -0.996
z-score [2]: 1.16
z-score [3]: -1.23
z-score [4]: -2.91
z-score [5]: -3.39
z-score [6]: 2.17
z-score [7]: 0.618 (inactive)
z-score [8]: -0.904
z-score [9]: -0.679
z-score [10]: 0.276 (inactive)
z-score [11]: 1.12
z-score [12]: -1.4 (inactive)
z-score [13]: -0.437 (inactive)
composite z-score [14]: -0.812 (inactive)
z-score [15]: -0.726 (inactive)
z-score [16]: 2.45 (inactive)
z-score [17]: 0.842 (inactive)
z-score [18]: -1.67
composite z-score [19]: 0.229

CO[C@@H]1COC(=O)CC=C[C@H](C)COC(=O)[C@H](Cc2ccccc2)NC(=O)CC=C[C@H]1C
z-score [1]: 0.392
z-score [2]: 0.509
z-score [3]: 0.674
z-score [4]: 0.305
z-score [5]: 0.333
z-score [6]: 0.883
z-score [7]: 0.258 (inactive)
z-score [8]: -0.146
z-score [9]: -0.597
z-score [10]: -0.145 (inactive)
z-score [11]: 0.0057
z-score [12]: -1.95 (inactive)
z-score [13]: 0.266 (inactive)
composite z-score [14]: 0.519 (inactive)
z-score [15]: -1.02 (inactive)
z-score [16]: 0.131 (inactive)
z-score [17]: -0.0502 (inactive)
z-score [18]: -0.094
composite z-score [19]: 0.0896

COCC(=C=CC[C@H](O)c1ccc(OCCO)cc1)C[C@H](O)c1ccccn1
z-score [1]: 0.905
z-score [2]: -0.518
z-score [3]: 0.0126
z-score [4]: 0.682
z-score [5]: 0.237
z-score [6]: 1.79
z-score [7]: 1.09 (inactive)
z-score [8]: -0.145
z-score [9]: -0.116
z-score [10]: 1.02 (inactive)
z-score [11]: 0.959
z-score [12]: -0.413 (inactive)
z-score [13]: 1.33 (inactive)
composite z-score [14]: -0.86 (inactive)
z-score [15]: 0.275 (inactive)
z-score [16]: 1.74 (inactive)
z-score [17]: 1.21 (inactive)
z-score [18]: 0.827
composite z-score [19]: -0.02

CO[C@@H]1COC(=O)[C@H](COCc2ccccc2)NC(=O)CC=C[C@@H](C)[C@H](OC)COC(=O)[C@H](COCc2ccccc2)NC(=O)CC=C[C@H]1C
z-score [1]: 0.404
z-score [2]: 0.67
z-score [3]: -0.0841
z-score [4]: 0.0234
z-score [5]: 0.711
z-score [6]: 0.849
z-score [7]: 1 (inactive)
z-score [8]: 0.525
z-score [9]: 0.178
z-score [10]: 0.296 (inactive)
z-score [11]: 0.784
z-score [12]: -0.173 (inactive)
z-score [13]: 1.28 (inactive)
composite z-score [14]: 0.946 (inactive)
z-score [15]: 0.371 (inactive)
z-score [16]: 2.23 (inactive)
z-score [17]: -0.0924 (inactive)
z-score [18]: 0.415
composite z-score [19]: 0.378

O=C1c2ccccc2[C@](Cc2ccccc2I)(C(=O)NCC(F)(F)F)[C@H](c2ccc(CO)cc2)N1Cc1ccccc1C(F)(F)F
z-score [1]: 0.187
z-score [2]: 1.31
z-score [3]: -0.529
z-score [4]: -2.72
z-score [5]: -2.27
z-score [6]: 0.535
z-score [7]: -0.225 (inactive)
z-score [8]: -0.248
z-score [9]: 0.415
z-score [10]: 1.32 (inactive)
z-score [11]: 0.226
z-score [12]: -1.29 (inactive)
z-score [13]: 1.13 (inactive)
composite z-score [14]: -0.449 (inactive)
z-score [15]: -0.719 (inactive)
z-score [16]: 0.775 (inactive)
z-score [17]: 0.23 (inactive)
z-score [18]: 1.69
composite z-score [19]: -0.174

CO[C@]12C=C(Br)[C@@H](C[C@@H]1c1ccccc1)[C@@]1(CO1)C2=O
z-score [1]: -1.08
z-score [2]: 1.18
z-score [3]: -1.08
z-score [4]: -2.34
z-score [5]: -1.62
z-score [6]: -0.143
z-score [7]: 1.12 (inactive)
z-score [8]: -0.376
z-score [9]: 0.0484
z-score [10]: -0.446 (inactive)
z-score [11]: 0.418
z-score [12]: -5.19 (inactive)
z-score [13]: 0.0036 (inactive)
composite z-score [14]: 1.03 (inactive)
z-score [15]: -0.123 (inactive)
z-score [16]: 2.39 (inactive)
z-score [17]: 1.29 (inactive)
z-score [18]: 0.63
composite z-score [19]: -0.142

CC(C)N1CC=CC23O[C@@H]4/C=C\CCCOC(=O)C4[C@H]2C(=O)N(CCCCCO)[C@@H]3C1=O (stereo partly specified)
z-score [1]: 0.196
z-score [2]: 1.24
z-score [3]: 0.791
z-score [4]: 1.64
z-score [5]: 0.0268
z-score [6]: 0.446
z-score [7]: 1.31 (inactive)
z-score [8]: -0.197
z-score [9]: 0.599
z-score [10]: 0.929 (inactive)
z-score [11]: 0.46
z-score [12]: -1.08 (inactive)
z-score [13]: 1.35 (inactive)
composite z-score [14]: 0.623 (inactive)
z-score [15]: -0.354 (inactive)
z-score [16]: 1.26 (inactive)
z-score [17]: 1.29 (inactive)
z-score [18]: 1.13
composite z-score [19]: 0.973
